BoNT F protease: inhibitors of Botulinum neurotoxin F light chain protease | Multiplex microsphere protease cleavage assay, flow cytometry | 360,000 tested, 0.22% active | AID 588497 | inhibition, % at 10 µM; in the data active = inhibition above about 35%, passing the limit was not always enough; inconclusive = no clear call, values can overlap the other calls; note: plate controls were buffer without enzyme for full effect and enzyme alone for no effect
BoNT-A LC inh2: BoNT A light chain protease inhibition; multiplex microsphere protease substrate cleavage, flow cytometry; inhibition, % at 10 µM; 360,000 tested, 0.17% active; note: plate controls were buffer without enzyme for full effect and enzyme alone for no effect
Anthrax LF prot: blocks Bacillus anthracis lethal factor protease; P15917; 360,000 tested, 0.12% active; AID 588501; inhibition, % at 10 µM; multiplex microsphere protease cleavage assay, LF; note: plate controls were buffer without enzyme for full effect and enzyme alone for no effect
Bead autofluor: flagged as autofluorescent in microsphere protease counterscreen | fluorescence intensity (test concentration not listed) | 360,000 tested, 3.1% active | compound autofluorescence counterscreen, microsphere flow cytometry; active compounds read high; in the data active = fluorescence intensity above about 16000; inconclusive = no clear call, values can overlap the other calls
An asterisk follows results filed as active; u = inconclusive. Compounds with a hit are over-represented: about 3.5% of the library has one in this group of screens. Cut-off read from the data, not from the text of the source, unless noted: active = inhibition above about 30%; inconclusive = no clear call, values can overlap the other calls; inactive = below that.

SMILES | BoNT F protease | BoNT-A LC inh2 | Anthrax LF prot | Bead autofluor
CCC(=O)Nc1cc(C(=O)OCC(=O)c2ccc(Cl)cc2Cl)ccc1C | -5 | 0 | -11 | 6011
CCNC(=O)n1nccc1C(C)Oc1ccccc1 (stereo not drawn) | -4 | 0 | -10 | 21929*
CC(=O)Nc1ccc(S(=O)(=O)N2CCN(c3cc4c(cc3[N+](=O)[O-])n(C)c(=O)n4C)CC2)cc1 | 7 | 7 | -8 | 21248*
C=CCSc1nc(N)c(C#N)c(-c2ccccc2)c1C#N | 5 | 4 | -2 | 21076*
CCOc1ccc(OCCCC(=O)ON=C(N)c2ccccc2C)cc1 | -2 | -3 | -1 | u
Nc1cc(Br)c(N)c(Br)c1 | -9 | -2 | -2 | 24247*
O=C(Cn1cncn1)NCc1ccccc1Br | -2 | u | -3 | 20396*
C=CCNc1nc(C(=O)OCC(=O)NCc2cccc(Cl)c2)cs1 | -3 | 0 | -3 | 3951
c1ccc2c(NC3CCCC3)nnc(NC3CCCC3)c2c1 | -4 | 2 | 2 | 3938
CC(Oc1ccc2oc(-c3ccccc3)c(C(=O)O)c2c1)C(=O)O (stereo not drawn) | -1 | 0 | -4 | 16623*
CCN1C(=O)c2c(C)nc3ccccc3c2C1=O | 0 | -1 | -3 | 20844*
CCOC(=O)c1sc2nc(CC(=O)OC)nc(NCc3ccc(F)cc3)c2c1C | -3 | -3 | -3 | 16799*
O=C(NCc1ccc(Cl)cc1)C1=Cc2cc(Cl)ccc2OC1 | 1 | 2 | 1 | 21246*
CCOc1cc(CNc2ncc(-c3ccc(OC)cc3)n2C)ccc1O | -4 | 0 | -4 | 20656*
CC(C)OC(=O)C(C#N)c1nc2ccccc2nc1N1CCCC1 (stereo not drawn) | -1 | 6 | -2 | 3598
CN(C)c1ccc(/C=C/C(=O)c2cccc(Br)c2)cc1 | 84* | 40* | 35* | 33462*
CCCC(=O)Nc1ccc(C(=O)N/N=C/c2cccnc2)cc1 | -1 | u | 0 | 23205*
COc1ccc(N2C(=O)CC(Sc3nc4ccccc4s3)C2=O)cc1 (stereo not drawn) | -2 | -1 | -4 | 4550
C=CC(=O)N=c1sc2ccccc2n1-c1ccccc1 | -7 | 0 | 6 | 4086
O=C(Nc1ccccc1Cl)c1cc(C2CCCN(S(=O)(=O)c3cccs3)C2)on1 (stereo not drawn) | 4 | 0 | -4 | 3427
Cc1nn(-c2ccccc2[N+](=O)[O-])c(=O)c2ccccc12 | 1 | -1 | -3 | 4554
CC(C)CCNC(=O)c1ccc(CSCc2cccc(F)c2)o1 | 4 | 5 | -4 | 17562*
Cc1ccc(N/C=C/C(=O)c2sc(-c3ccccc3)nc2C)cc1 | 26 | 32* | 23 | 2766
Cc1cc(Br)ccc1NC(=O)C1CCN(C(=O)c2ccco2)CC1 | -4 | 1 | 0 | 4687
CCOC(=O)c1[nH]c2ccccc2c1NC(C)=O | 2 | 0 | -3 | 4394
SMILES | BoNT F protease | BoNT-A LC inh2 | Anthrax LF prot | Bead autofluor
Cc1ccc(NC(=O)Cn2cccc2)cc1 | -3 | -1 | -2 | 2698
Cc1ccccc1Nc1nn2c(=O)c3ccccc3nc2s1 | -2 | 0 | 0 | 23125*
COc1ccc(NC(=O)c2ccc(C(=O)Nc3ccc(OC)cc3OC)cc2)c(OC)c1 | -2 | 0 | 3 | 2009
CCOC(=O)c1c(C)oc2cc(Br)c(OC)cc12 | -4 | -3 | -1 | 25149*
Cc1nc(NC(=O)c2cc3c(s2)CCCCC3)sc1C(=O)N(C)C | 9 | 0 | 0 | 10711
CCOC(=O)N1CCN(C(=S)NC(C)(C)C)CC1 | -4 | -2 | -1 | 22858*
CC(=NNC(=S)N1CCCC1)c1ccccn1 | 25 | 5 | 17 | 3636
CCN(c1ccccc1)S(=O)(=O)c1ccc(N2CCN(c3ccccc3O)CC2)nc1 | -8 | 0 | -5 | 3711
COc1ccc(C(=O)NCc2ccc(N3CCN(C(=O)OC(C)(C)C)CC3)cc2)cc1 | -5 | -2 | -2 | 22812*
CNC(=O)C1CCC(=O)N1Cc1ccccc1Cl (stereo not drawn) | -1 | 0 | -2 | 23165*
COc1ccc(NCC(=O)Nc2ccccc2C#N)cc1Cl | 5 | 2 | -8 | 21530*
Cc1ccc(OCCOCCNC(C)C)c(Br)c1 | -6 | 0 | 1 | 2340
Cc1cc(C(C)(C)C)cc(C)c1COC(=O)C1CCC(=O)N1 (stereo not drawn) | -1 | -1 | 1 | 4460
CN1CCN2c3ccccc3CC3(C(=O)N(C)C(=O)N(C)C3=O)C2C1 (stereo not drawn) | u | u | -8 | 3652
CS(=O)(=O)c1ccc(C(=O)NNC(=O)c2ccccc2-n2cccc2)cc1 | 4 | -2 | -7 | 8038
COc1cc(C(=O)OCC(=O)Nc2ccc3c(c2)OC(F)(F)O3)ccc1OCc1c(C)noc1C | -15 | -1 | -3 | 3487
CCOc1ccccc1NC(=O)CC1NCCNC1=O (stereo not drawn) | 7 | 4 | -14 | 18163*
C/C=C/C=[N+](\[O-])C(C)/C(=N/O)c1ccc(F)cc1 (stereo not drawn) | -5 | -2 | 1 | 16840*
COc1cc(C2C(=O)N(C3CCCC3)CC(=O)N2Cc2ccco2)ccc1OC(C)C (stereo not drawn) | 5 | 5 | -2 | 21363*
COC(=O)c1cc(NC(=O)CN2C(=O)C(=O)N(C3CCCC3)C2=O)cc(C(=O)OC)c1 | -3 | 0 | -3 | 3557
COc1ccc(S(=O)(=O)N2CCC(C(=O)N[C@@H](C)C(=O)NCc3ccncc3)CC2)cc1 | 10 | 2 | 3 | 4242
O=C1c2ccccc2C(=O)N1C1C=CC=CC=C1 | -7 | 0 | -2 | 3832
CCCCOC(=O)Nc1ccc(C(=O)OC)cc1 | 1 | 0 | -2 | 21923*
CC(C)C[C@@H](CNCC(=O)[C@H](C)NC(=O)c1[nH]cnc1C(=O)N[C@H](CN)CC(C)C)NC(=O)c1nc[nH]c1C(=O)N[C@@H](C)C(=O)O | -9 | 0 | 3 | 3743
COc1ccc(OCC(=O)N2CCN(C(=O)c3cccc4ccccc34)CC2)cc1 | 5 | 3 | 1 | 21547*
SMILES | BoNT F protease | BoNT-A LC inh2 | Anthrax LF prot | Bead autofluor
CC(NC(=O)c1cc2c(s1)CCCC2)C(C)(C)C (stereo not drawn) | 24 | 20 | -20 | 16452*
c1ccc(Cn2nnc3c(N4CCOCC4)ncnc32)cc1 | -7 | -1 | -7 | 5708
CCOc1ccccc1C(=O)NCC(=O)NCCCSc1ccccc1 | -3 | 0 | -1 | 5356
COc1ccc(C2C(C#N)=C(C)NC3=C2C(=O)c2ccccc23)cc1 (stereo not drawn) | -4 | 2 | -1 | 9430
CC(C)CC1OC(C)Cc2[nH][nH]c(=O)c21 (stereo not drawn) | -2 | 1 | 5 | 4107
N#CCSc1ccsc1C(=O)Nc1ccc(F)cc1 | -5 | 0 | -2 | 16375*
O=C(C1CC1)N1CCC(c2nc(-c3ccc(S(=O)(=O)NCC4CCCO4)cc3)no2)CC1 (stereo not drawn) | 9 | 7 | -12 | 19413*
Cc1ccccc1NC(=O)N1CCNC(=O)C1CC(=O)Nc1cc(Cl)ccc1Cl (stereo not drawn) | -12 | 3 | -4 | 5969

Compound activity from PubChem.
